The list is not random: actives were taken first. Their share in the collection is about 3%.
BH1578 lux ind – inducers of Vibrio cholerae quorum light production without autoinducers; 350,000 tested, 0.16% active; V. cholerae BH1578 lux reporter, luminescence, 6 h; activation, % at 18.7 µM; in the data active means activation mostly above about 9.7%, no sharp cut-off
FBA Mtb inh – inhibitors of M. tuberculosis fructose-bisphosphate aldolase; P9WQA3; purified M. tuberculosis FBA, fluorescence read-out; inhibition, % at 1 µM; 360,000 tested, 2.3% active; in the data active means inhibition above about 27%
Target sequence (P9WQA3 whole entry, looked up): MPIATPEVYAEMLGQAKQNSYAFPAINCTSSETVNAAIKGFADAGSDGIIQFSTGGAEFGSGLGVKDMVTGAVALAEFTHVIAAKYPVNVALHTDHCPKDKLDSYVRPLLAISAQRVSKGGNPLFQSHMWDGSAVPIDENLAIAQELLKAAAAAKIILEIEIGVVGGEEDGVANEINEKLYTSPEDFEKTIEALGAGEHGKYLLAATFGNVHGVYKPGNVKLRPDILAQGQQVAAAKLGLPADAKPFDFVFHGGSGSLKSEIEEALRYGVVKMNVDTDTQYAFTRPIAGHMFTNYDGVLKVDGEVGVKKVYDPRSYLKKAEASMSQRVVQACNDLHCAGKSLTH
Mtb BioA inh – blocks M. tuberculosis BioA enzyme activity; inhibition, % at 9.99 µM; 360,000 tested, 0.096% active; purified M. tuberculosis BioA enzyme, plate reader; in the data active means inhibition above about 40%
GDH-TPI counter – inhibits GDH-TPI coupling enzymes, artifact for Mtb FBA screen | GDH-TPI coupled enzyme counterscreen, NADH absorbance | 360,000 tested, 1.2% active | inhibition, % at 4.8 µM | AID 588335; in the data active means inhibition above about 30%
Hits are given with their value.

How did CCCNC(=O)N1C[C@H](C)[C@H](OC)CN(C)C(=O)c2ccc(NC(=O)CCC)cc2OC[C@H]1C do in these assays?
Mtb BioA inh: inactive

What do the screens show for `CCOC(=O)/C(C#N)=C1\C=CN(C)C(C)=N1`?
BH1578 lux ind: inactive; FBA Mtb inh: inactive; Mtb BioA inh: inactive; GDH-TPI counter: 41.7

How did NC1=NC(=O)/C(=C/c2cccs2)S1 do in these assays?
BH1578 lux ind: inactive; FBA Mtb inh: inactive; Mtb BioA inh: inactive; GDH-TPI counter: 31.8

What do the screens show for `COCC(=O)Nc1ccc2c(c1)[C@@H]1C[C@@H](CC(=O)NCc3ccccc3OC)O[C@H](CO)[C@@H]1O2`?
Mtb BioA inh: inactive

How did CC1(C)Cc2c(sc3[nH]c(=S)n(Cc4ccco4)c(=O)c23)CO1 do in these assays?
BH1578 lux ind: inactive; FBA Mtb inh: inactive; Mtb BioA inh: inactive; GDH-TPI counter: 37.5

How did Cc1noc(C)c1NC(=O)N(C)C[C@H]1Oc2ccc(NS(=O)(=O)c3cccs3)cc2C(=O)N([C@@H](C)CO)C[C@@H]1C do in these assays?
Mtb BioA inh: inactive

How did CN(C)c1ccc(/C=N/NC(=O)c2ccn(C)n2)cc1 do in these assays?
BH1578 lux ind: inactive; FBA Mtb inh: inactive; GDH-TPI counter: 33.1

Results for CCN(CC)CCCNc1cc(C(F)(F)F)c(C#N)c2nc3ccccc3n12 ?
BH1578 lux ind: inactive; FBA Mtb inh: inactive; Mtb BioA inh: inactive; GDH-TPI counter: inactive

How did Cc1cc(C)n2cc(CSCC(=O)O)nc2n1 do in these assays?
BH1578 lux ind: inactive; FBA Mtb inh: 123; GDH-TPI counter: inactive

What do the screens show for `COC(=O)c1ccc(C2NC(=S)N(c3ccccc3)C(C)=C2C(=O)Nc2ccccc2OC)cc1` (configuration not stated)?
FBA Mtb inh: active; Mtb BioA inh: inactive; GDH-TPI counter: inactive

How did COc1cccc(OCC(=O)N2CCC3(CC2)CC(=O)c2ccccc2O3)c1 do in these assays?
BH1578 lux ind: inactive; FBA Mtb inh: inactive; Mtb BioA inh: inactive; GDH-TPI counter: inactive

What do the screens show for `CCS(=O)(=O)Nc1ccc2c(c1)C(=O)N(C)[C@H]1CC[C@H](CC(=O)NCCOC)O[C@H]1CO2`?
Mtb BioA inh: inactive

How did CCc1ccc(C(=O)OCC(=O)N2CCCCCC2)cc1 do in these assays?
BH1578 lux ind: inactive; FBA Mtb inh: inactive; Mtb BioA inh: inactive; GDH-TPI counter: inactive

How did COc1ccc(C2C(C#N)=C(N)Nc3nc4ccccc4n32)cc1 (configuration not stated) do in these assays?
BH1578 lux ind: inactive; FBA Mtb inh: inactive; GDH-TPI counter: inactive

Results for Cc1cc(=O)oc2cc(NC(=O)c3ccccc3C(=O)O)ccc12 ?
BH1578 lux ind: inactive; FBA Mtb inh: active; Mtb BioA inh: inactive; GDH-TPI counter: inactive

Results for Cc1cccc(NC(=O)c2cc3c(=O)n4ccccc4nc3s2)c1 ?
BH1578 lux ind: inactive; FBA Mtb inh: inactive; Mtb BioA inh: inactive; GDH-TPI counter: inactive

What do the screens show for `Cc1ccc(S(=O)(=O)N2CCOCC2)cc1NC(=O)CSc1nnc(C2CC2)n1C1CC1`?
BH1578 lux ind: inactive; FBA Mtb inh: inactive; Mtb BioA inh: inactive; GDH-TPI counter: inactive

Results for COc1ccc(/C=C/C(=O)Nc2cccc(S(=O)(=O)NC3=NCCCCC3)c2)cc1OC ?
BH1578 lux ind: inactive; FBA Mtb inh: inactive; Mtb BioA inh: inactive; GDH-TPI counter: 35

Results for CCCOc1ccc(C(=O)N/N=C/c2ccc(-c3ccc(S(=O)(=O)Nc4ncccn4)cc3)o2)cc1 ?
BH1578 lux ind: inactive; FBA Mtb inh: inactive; Mtb BioA inh: inactive; GDH-TPI counter: 32.6

What do the screens show for `CC1(C)CC(=O)C(C=Nc2ccc3[nH]ncc3c2)=C(O)C1`?
BH1578 lux ind: inactive; FBA Mtb inh: inactive; Mtb BioA inh: inactive; GDH-TPI counter: 36

Results for Cc1coc2cc3oc(=O)cc(C)c3cc12 ?
BH1578 lux ind: inactive; FBA Mtb inh: inactive; Mtb BioA inh: inactive; GDH-TPI counter: inactive

What do the screens show for `O=c1[nH]ncc(N/N=C/c2ccccc2)c1Cl`?
BH1578 lux ind: inactive; FBA Mtb inh: inactive; Mtb BioA inh: inactive; GDH-TPI counter: 79.7

How did Cn1c(NC(=O)c2ccccc2F)c(-c2cccs2)c(=O)c2ccccc21 do in these assays?
BH1578 lux ind: inactive; FBA Mtb inh: inactive; GDH-TPI counter: 42.9

Results for CCCNC(=O)Nc1nc2ccccc2s1 ?
BH1578 lux ind: inactive; FBA Mtb inh: inactive; GDH-TPI counter: inactive

How did CCCCn1c(N)c(N(CCOC)C(=O)COC(=O)c2ccccc2OCC)c(=O)[nH]c1=O do in these assays?
BH1578 lux ind: inactive; FBA Mtb inh: inactive; Mtb BioA inh: inactive; GDH-TPI counter: inactive

What do the screens show for `NC(=O)c1sc2cc(C(F)(F)F)cnc2c1-c1cccs1`?
BH1578 lux ind: inactive; FBA Mtb inh: inactive; Mtb BioA inh: inactive; GDH-TPI counter: inactive

How did CCn1c(-c2ccccc2)c(C(=O)O)c2ccccc21 do in these assays?
BH1578 lux ind: inactive; FBA Mtb inh: 28; Mtb BioA inh: inactive; GDH-TPI counter: inactive

How did CCOc1ccc(C(=O)Nc2cccc(-c3cc4ccccc4oc3=O)c2)cc1[N+](=O)[O-] do in these assays?
BH1578 lux ind: inactive; FBA Mtb inh: inactive; Mtb BioA inh: inactive; GDH-TPI counter: 32

Results for Cc1ccc(S(=O)(=O)N2CCOCC2)cc1C(=O)OC(C)C(=O)NC1CCCC1 (configuration not stated) ?
BH1578 lux ind: inactive; FBA Mtb inh: inactive; Mtb BioA inh: inactive; GDH-TPI counter: inactive

What do the screens show for `CCCC(=O)Nc1ccc2c(c1)C(=O)N(C)C[C@H](OC)[C@H](C)CN(Cc1ccccc1F)[C@H](C)CO2`?
Mtb BioA inh: inactive

Results for NS(=O)(=O)c1ccc(N2N=C(c3ccccc3)CC2c2ccc(F)cc2)cc1 (configuration not stated) ?
BH1578 lux ind: inactive; FBA Mtb inh: active; GDH-TPI counter: inactive

Results for COC(=O)c1ccc(N=NN2CCCCCC2)cc1 ?
BH1578 lux ind: inactive; FBA Mtb inh: inactive; Mtb BioA inh: inactive; GDH-TPI counter: 32

Results for Cc1cc(C(=O)COC(=O)c2ccccc2O)c(C)n1CC1CCCO1 (configuration not stated) ?
BH1578 lux ind: inactive; FBA Mtb inh: inactive; Mtb BioA inh: inactive; GDH-TPI counter: inactive

How did CCOC(=O)/C(C#N)=C1/C=CN(Cc2ccccc2)C=N1 do in these assays?
BH1578 lux ind: inactive; FBA Mtb inh: inactive; Mtb BioA inh: inactive; GDH-TPI counter: 48.3

What do the screens show for `COCC(=O)N(C)C[C@H]1Oc2ncc(C#Cc3ccc(OC)cc3)cc2C(=O)N([C@@H](C)CO)C[C@@H]1C`?
Mtb BioA inh: inactive

Results for CC(=O)/C(=N\Nc1ccc(C)cc1)N1CCOCC1 ?
BH1578 lux ind: inactive; FBA Mtb inh: inactive; Mtb BioA inh: inactive; GDH-TPI counter: 31.1

How did Cn1cnc(S(=O)(=O)N2C[C@H](O)COC[C@@H]3O[C@H](CC(=O)NCc4ccc(F)cc4)CC[C@H]32)c1 do in these assays?
Mtb BioA inh: inactive
